hDAT+cocaine – human DAT dopamine uptake with cocaine, either direction; AID 449768; B-score at 10 µM; LLC-PK1 hDAT cells, [14C]-dopamine uptake with cocaine IC80; actives deviate in either direction; 1.3% of 110,000 active; Q01959;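 active = Z score or B-score, a plate-position-corrected score, falls beyond the plate's 99.7% confidence bounds, in either direction; inactive = both scores lie inside the 99.7% bounds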
CYP2C19 inhib – human CYP2C19 inhibition. CYP2C19 Supersomes, luciferin-H EGE luminescence, 30 min. P33261. AID 778. 21% of 96,000 active. inhibition, % at 5 µM;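 active = CYP2C19 inhibition above a set limit at 5 µM in the primary screen, cut at about 50% in these data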
Target sequence (P33261 whole entry, looked up): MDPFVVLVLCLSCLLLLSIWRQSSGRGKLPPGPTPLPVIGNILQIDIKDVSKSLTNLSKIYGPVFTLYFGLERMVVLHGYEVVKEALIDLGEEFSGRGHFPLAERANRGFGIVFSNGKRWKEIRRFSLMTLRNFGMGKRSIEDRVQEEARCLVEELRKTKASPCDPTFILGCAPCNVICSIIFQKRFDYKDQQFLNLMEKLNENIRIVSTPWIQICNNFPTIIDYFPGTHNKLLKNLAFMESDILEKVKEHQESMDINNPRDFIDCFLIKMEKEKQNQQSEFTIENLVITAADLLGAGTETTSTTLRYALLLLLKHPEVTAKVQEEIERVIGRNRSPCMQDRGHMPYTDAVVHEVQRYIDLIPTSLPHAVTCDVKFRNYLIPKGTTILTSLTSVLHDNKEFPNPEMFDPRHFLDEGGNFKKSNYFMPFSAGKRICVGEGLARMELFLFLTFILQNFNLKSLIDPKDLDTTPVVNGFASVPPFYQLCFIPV
D1 mod – allosterically modulates the human D1 dopamine receptor; HEK293 D1, CRE-luciferase, dopamine EC30 potentiation; actives deviate in either direction; B-score at 10 µM; 5.9% of 58,000 active; AID 641;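 active = luminescence count or its row- and column-corrected plate score outside the 99.7% band of the plate's sample wells, on either side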
CYP2C19 activ – cytochrome P450 2C19 (human) activation | 96,000 tested, under 10 active | P33261 | activation factor at 5 µM | recombinant CYP2C19, luciferin-H EGE luminescence; stronger effect = higher value; 0 = fully inhibited enzyme, 1 = untreated enzyme;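 active = activation factor of at least 2 at 5 µM in the primary screen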
CYP2C9 inh – inhibitors of human CYP2C9 | P11712 | CYP2C9 Supersomes, luciferin-H conversion, luminescence | inhibition, % at 5 µM | 20% of 96,000 active | AID 777;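 active = blocking of liver enzyme CYP2C9 beyond about 50% at 5 µM, limit read from the data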
CYP2C9 activ – CYP2C9 (human) activation; P11712; recombinant CYP2C9, luciferin-H conversion, luminescence; stronger effect = higher value; factor 1 = untreated enzyme, 0 = blocked; activation factor at 5 µM; 1.4% of 96,000 active; AID 1024;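 active = activation factor of 2 or more for CYP2C9 at a 5 µM dose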
D1 PAM confirm – confirmation of human D1 dopamine receptor allosteric modulators | luminescence at 10 µM | AID 642 | HEK293 D1 CRE-luciferase, dopamine EC30 potentiation; stronger effect = higher value | shares compounds with D1 mod | 88% of 2,200 active;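 active = luminescence in either of two replicates above the same-plate mean plus 3 SD of the low-dose dopamine control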
D1 ag no DA – activates D1 CRE-luciferase signal without dopamine present. shares compounds with D1 mod. HEK293 D1 CRE-luciferase, luminescence, no dopamine; stronger effect = higher value. luminescence at 10 µM. 0.8% of 1,900 active; in the data active = luminescence above about 3900
Isoprot counter – isoproterenol response counter-screen activity for D1 modulators | 63% of 2,200 active | AID 647 | calls only at 10 µM | shares compounds with D1 mod | HEK293 D1 CRE-luciferase, isoproterenol EC30 counter-screen;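 active = luminescence in either replicate above plate mean of wells with a partly effective reference agonist dose plus 3 SD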;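 also: isoproterenol raises cAMP through native beta-adrenoceptor Gs so signal bypasses D1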
Numbers stand for hits. Only some compounds are listed: those with a hit (about 28% of all), similar ones and a draw of the others.

`CCOc1ccc(CC(=O)Nc2c(C(N)=O)oc3ccccc23)cc1OCC` gave hDAT+cocaine inactive, D1 mod 4.5, D1 PAM confirm 7352, D1 ag no DA inactive and Isoprot counter inactive.
For C=CCNC(=O)c1ccccc1NC(=O)c1ccccc1 the results were hDAT+cocaine inactive, CYP2C19 inhib inactive, D1 mod 8.29, CYP2C19 activ inactive, CYP2C9 inh inactive, CYP2C9 activ inactive, D1 PAM confirm 16308, D1 ag no DA inactive and Isoprot counter inactive.
Screening Cc1ccc(-n2c(=O)[nH]c3c(C(N)=O)nc(CC(C)C)nc32)cc1 returned hDAT+cocaine inactive, CYP2C19 inhib inactive, D1 mod 7.8, CYP2C19 activ inactive, CYP2C9 inh inactive, CYP2C9 activ inactive, D1 PAM confirm 20900, D1 ag no DA inactive and Isoprot counter active.
`COc1ccc(-c2ccc(SCC(=O)N3CCCC3)nn2)cc1OC` gave hDAT+cocaine inactive, CYP2C19 inhib inactive, D1 mod 14.3, CYP2C19 activ inactive, CYP2C9 inh inactive, CYP2C9 activ inactive, D1 PAM confirm 25344, D1 ag no DA inactive and Isoprot counter active.
For CNC(=O)NC(=O)CSc1ccc(NC(C)=O)cc1 the results were hDAT+cocaine inactive, CYP2C19 inhib inactive, D1 mod inactive, CYP2C19 activ inactive, CYP2C9 inh inactive and CYP2C9 activ inactive.
CCCc1[nH]nc2c1C1(CCN(C(=O)OCc3ccccc3)CC1)C(C#N)=C(N)O2 was read as hDAT+cocaine inactive, CYP2C19 inhib inactive, D1 mod 2.5, CYP2C19 activ inactive, CYP2C9 inh inactive, CYP2C9 activ inactive, D1 PAM confirm 8040, D1 ag no DA inactive and Isoprot counter active.
O=C(c1cc2c(s1)-c1ccccc1S(=O)(=O)C2)N1CCN(Cc2ccccc2)CC1 was read as CYP2C19 inhib inactive, CYP2C19 activ inactive, CYP2C9 inh inactive and CYP2C9 activ inactive.
`COc1ccccc1-n1c(=O)[nH]c2c(C(N)=O)nc(CC(C)C)nc21` gave hDAT+cocaine inactive, CYP2C19 inhib inactive, D1 mod 5.9, CYP2C19 activ inactive, CYP2C9 inh inactive, CYP2C9 activ inactive, D1 PAM confirm 9424, D1 ag no DA inactive and Isoprot counter inactive.
Cc1cc(NC(=O)CN2CCCC2c2nc3ccccc3s2)no1 (stereo unspecified) was read as hDAT+cocaine inactive, CYP2C19 inhib inactive, D1 mod inactive, CYP2C19 activ inactive, CYP2C9 inh inactive and CYP2C9 activ inactive.
Screening CN(C)CCCN1C(=O)C(=O)/C(=C(/O)c2ccc3c(c2)OCO3)C1c1cccnc1 (stereo unspecified) returned D1 mod inactive.
For Cc1nc(N2CCC(C(N)=O)CC2)c2nnn(Cc3ccccc3)c2n1 the results were hDAT+cocaine inactive, CYP2C19 inhib inactive, D1 mod 3.2, CYP2C19 activ inactive, CYP2C9 inh inactive, CYP2C9 activ inactive, D1 PAM confirm 6740, D1 ag no DA inactive and Isoprot counter inactive.
`Cc1cc(C(=O)O)cc(S(=O)(=O)N2CCOCC2)c1C` gave hDAT+cocaine inactive, CYP2C19 inhib inactive, D1 mod inactive, CYP2C19 activ inactive, CYP2C9 inh inactive and CYP2C9 activ inactive.
For CCn1cc(C(=O)NCc2ccccc2OC)c(=O)c2cc(S(=O)(=O)N(C)C)ccc21 the results were hDAT+cocaine inactive, CYP2C19 inhib inactive, D1 mod 7.75, CYP2C19 activ inactive, CYP2C9 inh inactive, CYP2C9 activ inactive, D1 PAM confirm 13952, D1 ag no DA inactive and Isoprot counter active.
`O=C(c1ccc(F)cc1)N1C2CCC1CC(O)(c1ccc(F)cc1)C2` (stereo unspecified) gave hDAT+cocaine inactive, CYP2C19 inhib inactive, CYP2C19 activ inactive, CYP2C9 inh inactive and CYP2C9 activ inactive.
For Cc1ccc(-n2ncc3c(=O)n(Cc4cccnc4)cnc32)cc1 the results were hDAT+cocaine inactive, CYP2C19 inhib inactive, D1 mod inactive, CYP2C19 activ inactive, CYP2C9 inh inactive and CYP2C9 activ inactive.
Screening CCOC(=O)N1CCN(S(=O)(=O)c2ccc(F)c(C(=O)Nc3cccc(C)c3C)c2)CC1 returned hDAT+cocaine inactive, CYP2C19 inhib inactive, D1 mod inactive, CYP2C19 activ inactive, CYP2C9 inh inactive and CYP2C9 activ inactive.
`COc1ccc(-c2cc(C(F)(F)F)nc(SCC(=O)NCc3ccco3)n2)cc1OC` gave hDAT+cocaine inactive, D1 mod 13.1, D1 PAM confirm 18992, D1 ag no DA inactive and Isoprot counter active.
`c1ccc(-c2nnc(OCCN3CCOCC3)c3ccccc23)cc1` gave hDAT+cocaine inactive, CYP2C19 inhib inactive, D1 mod inactive, CYP2C19 activ inactive, CYP2C9 inh inactive and CYP2C9 activ inactive.
Screening Nc1c(-c2ccc(Cl)cc2)cnn1-c1cccc(C(F)(F)F)c1 returned hDAT+cocaine inactive, CYP2C19 inhib inactive, CYP2C19 activ inactive, CYP2C9 inh inactive and CYP2C9 activ inactive.
`CCSc1nc2cc(C(=O)OC)ccc2c(=O)n1CC` gave hDAT+cocaine inactive, D1 mod 10.2, D1 PAM confirm 13500, D1 ag no DA inactive and Isoprot counter active.
`COc1ccc2ncn(-c3ccccc3)c2c1` gave hDAT+cocaine inactive, CYP2C19 inhib 94.8, D1 mod 5.15, CYP2C19 activ inactive, CYP2C9 inh 54.7, CYP2C9 activ inactive, D1 PAM confirm 8964, D1 ag no DA inactive and Isoprot counter inactive.
`COc1nc(Nc2ccc(OC)c(Cl)c2)nc(OC)n1` gave hDAT+cocaine inactive, CYP2C19 inhib inactive, D1 mod 4.3, CYP2C19 activ inactive, CYP2C9 inh inactive, CYP2C9 activ inactive, D1 PAM confirm 10816, D1 ag no DA inactive and Isoprot counter active.
`C=CCSc1nc(-c2ccccc2)c(C#N)c(=O)[nH]1` gave hDAT+cocaine inactive, CYP2C19 inhib inactive, CYP2C19 activ inactive, CYP2C9 inh inactive and CYP2C9 activ inactive.
`COc1ccccc1-c1nnc(SCC(=O)N2CCC(C)CC2)o1` gave hDAT+cocaine inactive, CYP2C19 inhib 75.5, D1 mod 3.07, CYP2C19 activ inactive, CYP2C9 inh inactive, CYP2C9 activ 3.9, D1 PAM confirm inactive and Isoprot counter inactive.
O=c1c2ccccc2n(Cc2ccccc2F)c(=O)n1Cc1ccccc1F was read as hDAT+cocaine inactive, CYP2C19 inhib inactive, CYP2C19 activ inactive, CYP2C9 inh inactive and CYP2C9 activ inactive.
Screening COc1ccc(C2NCCO2)cc1OC (stereo unspecified) returned hDAT+cocaine inactive, CYP2C19 inhib inactive, D1 mod inactive, CYP2C19 activ inactive, CYP2C9 inh inactive and CYP2C9 activ inactive.
